# Screening results as filed in PubChem BioAssay.
# HP1b binding inh – inhibitors of HP1-beta chromodomain binding to methylated histone tails | P83916 | AlphaScreen HP1-beta / biotin-H3K9me3 peptide binding | Potency, µM (highest dose often 114 µM), for inactives: at the highest dose activity change, negative = inhibition, actives largely listed as inhibitors | 0.56% of 390,000 active | AID 540317; note: potency is the fitted concentration of half-maximal effect; nearly all actives have a fitted effect of over 70% in size
#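 AlphaScreen: HP1-beta (50 nM) preformed 30 min with biotin-H3(1-18)K9me3 peptide (50 nM) in PBS pH 7.4, 0.01% Tween-20. Compound added for 30 min at RT, then streptavidin donor/nickel chelate acceptor beads (10 ug/mL) for 30 min.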
# G9a inh – blocks human histone lysine methyltransferase G9a; G9a H3K9 monomethylation, AlphaScreen, 2 h; Potency, µM (series often up to 102 µM), inactives show at the highest dose activity, negative = inhibition, actives largely listed as inhibitors; 8.8% of 350,000 active; note: potency is the fitted concentration of half-maximal effect; % is set by controls: 0 for no effect and ±100 for the full control effect; nearly all actives have a fitted effect of over 75% in size
#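 AlphaScreen read-out: biotin-H3K9 peptide (500 nM) methylation by 20 nM enzyme with 20 uM SAM, 2 h at room temperature after 15 min compound preincubation; anti-monomethyl H3K9 antibody plus donor/acceptor beads, 10 min dark.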
# BAZ2B inh – inhibitors of human BAZ2B bromodomain; Q9UIF8; AlphaScreen BAZ2B-H3K14Ac peptide displacement; Potency, µM (doses to about 114 µM), inactives show at the top dose activity change, negative = inhibition, usual class: inhibitors; 4.4% of 360,000 active; AID 504333; note: potency is the fitted concentration of half-maximal effect; % is set by controls: 0 for no effect and ±100 for the full control effect; nearly all actives have a fitted effect of over 60% in size
# Target sequence (Q9UIF8 whole entry, looked up): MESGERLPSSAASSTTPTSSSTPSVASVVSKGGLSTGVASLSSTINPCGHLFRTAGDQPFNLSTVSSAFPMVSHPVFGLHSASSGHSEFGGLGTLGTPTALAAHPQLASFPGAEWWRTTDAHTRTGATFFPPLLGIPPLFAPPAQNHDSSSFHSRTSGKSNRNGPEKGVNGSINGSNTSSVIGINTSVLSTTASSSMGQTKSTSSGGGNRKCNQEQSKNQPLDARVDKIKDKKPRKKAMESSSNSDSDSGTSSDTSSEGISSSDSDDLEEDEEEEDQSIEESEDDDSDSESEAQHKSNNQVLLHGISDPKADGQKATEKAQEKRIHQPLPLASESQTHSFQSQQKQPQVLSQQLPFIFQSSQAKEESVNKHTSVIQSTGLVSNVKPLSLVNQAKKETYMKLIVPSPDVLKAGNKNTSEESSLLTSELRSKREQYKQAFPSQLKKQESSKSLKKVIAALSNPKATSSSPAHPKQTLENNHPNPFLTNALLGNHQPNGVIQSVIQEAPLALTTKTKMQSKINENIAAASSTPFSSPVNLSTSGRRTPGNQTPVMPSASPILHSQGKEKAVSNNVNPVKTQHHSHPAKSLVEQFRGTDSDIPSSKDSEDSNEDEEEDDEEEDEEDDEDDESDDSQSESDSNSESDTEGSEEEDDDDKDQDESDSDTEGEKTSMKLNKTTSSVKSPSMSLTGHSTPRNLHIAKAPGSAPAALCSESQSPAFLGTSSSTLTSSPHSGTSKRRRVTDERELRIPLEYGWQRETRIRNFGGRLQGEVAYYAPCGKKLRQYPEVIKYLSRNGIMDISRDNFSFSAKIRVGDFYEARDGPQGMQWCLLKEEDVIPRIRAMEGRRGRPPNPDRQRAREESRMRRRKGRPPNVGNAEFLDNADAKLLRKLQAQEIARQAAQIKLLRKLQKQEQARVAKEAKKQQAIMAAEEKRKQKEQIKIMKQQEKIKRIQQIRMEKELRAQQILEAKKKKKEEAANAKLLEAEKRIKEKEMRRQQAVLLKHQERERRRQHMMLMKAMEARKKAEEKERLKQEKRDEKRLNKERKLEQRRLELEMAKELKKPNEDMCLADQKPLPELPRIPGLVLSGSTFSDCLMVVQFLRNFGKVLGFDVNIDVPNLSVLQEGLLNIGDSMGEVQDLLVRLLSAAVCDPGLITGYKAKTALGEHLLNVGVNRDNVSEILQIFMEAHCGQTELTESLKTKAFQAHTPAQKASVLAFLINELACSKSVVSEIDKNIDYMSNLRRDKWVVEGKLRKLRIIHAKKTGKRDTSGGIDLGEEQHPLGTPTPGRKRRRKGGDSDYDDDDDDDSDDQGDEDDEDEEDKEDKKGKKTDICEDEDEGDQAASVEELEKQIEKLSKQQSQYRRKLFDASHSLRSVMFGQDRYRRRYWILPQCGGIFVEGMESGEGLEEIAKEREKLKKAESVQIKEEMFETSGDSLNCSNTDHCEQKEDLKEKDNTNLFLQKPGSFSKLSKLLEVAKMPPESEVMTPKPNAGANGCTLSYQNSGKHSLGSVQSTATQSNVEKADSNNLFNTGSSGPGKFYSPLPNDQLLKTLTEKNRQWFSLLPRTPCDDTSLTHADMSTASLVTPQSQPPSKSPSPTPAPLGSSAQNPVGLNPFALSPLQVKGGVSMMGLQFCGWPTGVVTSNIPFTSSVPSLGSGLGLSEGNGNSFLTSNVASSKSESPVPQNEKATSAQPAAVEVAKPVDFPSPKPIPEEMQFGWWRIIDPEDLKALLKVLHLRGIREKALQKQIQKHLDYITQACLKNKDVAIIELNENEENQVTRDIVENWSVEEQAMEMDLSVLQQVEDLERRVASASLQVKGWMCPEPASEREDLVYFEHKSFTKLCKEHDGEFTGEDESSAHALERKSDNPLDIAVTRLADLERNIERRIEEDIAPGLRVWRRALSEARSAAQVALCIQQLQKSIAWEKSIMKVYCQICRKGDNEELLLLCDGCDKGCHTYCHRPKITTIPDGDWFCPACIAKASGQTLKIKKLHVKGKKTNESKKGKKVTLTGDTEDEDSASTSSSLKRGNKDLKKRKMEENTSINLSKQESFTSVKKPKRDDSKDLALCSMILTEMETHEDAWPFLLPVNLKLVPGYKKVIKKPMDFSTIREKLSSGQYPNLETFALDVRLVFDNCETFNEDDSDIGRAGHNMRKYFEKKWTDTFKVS
#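 Inhibition is scored as reduced AlphaScreen emission. The BAZ2B/b-H3(5-23)K14Ac complex (50 nM each) in PBS pH 7.4, 0.01% Tween-20 meets compound (up to 110 uM) for 30 min at RT before bead addition.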
# PI5P4K alpha inh – inhibitors of human PI5P4K alpha; PI5P4Kalpha enzyme, ADP-Glo luminescence, 60 min; active compounds read low; max response, %; 1.2% of 330,000 active; AID 652105; active = max response of -50% or lower; inconclusive = between -30% and -50%; inactive = -30% or higher; note: value at the top dose of about 77 µM; % is set by controls: 0 for no effect and ±100 for the full control effect
#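 Controls without substrate or without enzyme flank wells where PI5P4Kalpha converts substrate using 5 microM ATP (final). Incubation lasts 60 minutes at room temperature; ADP formed is read by ADP-Glo luminescence.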
# PLK1 PBD block – PLK1 (human) polo-box domain binding inhibition; Potency, µM, without a hit: max response, negative = inhibition, actives largely listed as inhibitors; Plk1 PBD binding of FITC phosphopeptide, fluorescence polarization; AID 720504; 2.8% of 360,000 active; P53350; note: potency is the fitted concentration of half-maximal effect; series mostly up to about 57 µM; % is set by controls: 0 for no effect and ±100 for the full control effect; nearly all actives have a fitted effect of over 65% in size
# JMJD2A Tudor – JMJD2A Tudor domain (human) inhibition; O75164; 4.4% of 390,000 active; AlphaScreen JMJD2A-Tudor / H3K4me3 peptide binding; Potency, µM (titrated, usually from 114 µM), inactives show at the top dose activity change, negative = inhibition, usual class: inhibitors; note: potency is the fitted concentration of half-maximal effect; % is set by controls: 0 for no effect and ±100 for the full control effect; nearly all actives have a fitted effect of over 50% in size
# Starred values were filed as active, the others as inactive; u = inconclusive; x = no result given; [ ] = dose if it differs, or a comment. Rows were chosen to be rich in hits. Some 12% of all compounds tested hit in one or more screens of this group. Unless noted, calls come from the whole dose curve; as a rule, active = well fitted curve in the direction sought with a large enough effect; inconclusive = small, poorly fitted or top-dose-only effect, or another doubt; inactive = no such curve, though single readings can be large; an effect the other way counts as inactive or inconclusive.
SMILES,HP1b binding inh,G9a inh,BAZ2B inh,PI5P4K alpha inh,PLK1 PBD block,JMJD2A Tudor
COCCN(C(=O)CSc1nn(-c2ccc(F)cc2)c(=S)s1)c1c(N)n(CC(C)C)c(=O)[nH]c1=O,21%,8.9µM*,9%,0,-5%,-12%
Cc1cc(SCC(=O)N/N=C/c2ccc(O)c(O)c2O)c(C)cc1Br,u,u,-26%,-87*,6µM*,50µM*
O=C(c1cc2cc(Br)ccc2o1)N1CCOCC1,39%,15%,-1%,-7,3%,3%
COc1ccccc1N=C1SCC(=O)N1c1ccccc1OC,u,28µM*,-3%,-13,21µM*,-12%
O=C(Nc1ccc(N2CCOCC2)c(S(=O)(=O)Nc2ccc(Cl)cc2)c1)c1cnccn1,u,x,u,-25,5.3µM*,-31%
Cc1nc(C#N)c(NCc2ccc3c(c2)OCO3)o1,16%,-4%[59 µM],-21%,-3,0%,0%
CCOc1cc(/C=C2\C(=N)N3N=CSC3=NC2=O)ccc1OS(=O)(=O)c1ccccc1,8%,12%,0%,u,24µM*,-23%
O=C(CCN1N=C(c2ccccc2)CCC1=O)NCCCN1CCOCC1,43%,50µM*,0%,3,-6%,-4%
NS(=O)(=O)c1ccc(O)c(N2C(=O)c3cccc4c(C(=O)O)ccc(c34)C2=O)c1,37%,-47%,-17%,0,2%,10%
CCc1ccccc1NC(=O)CSc1ncc(S(=O)(=O)c2ccc(C(C)C)cc2)c(N)n1,18%,-7%[59 µM],3%,x,x,20µM*
COc1cccc(CN2CCC(C(=O)Nc3ccc(-c4cccc(C)c4)cc3)CC2)c1O,-4%,20µM*,u,-1,-2%,u
Cc1cc2nc3c(=O)[nH]c(=S)[nH]c3nc2cc1NC(=O)C(F)(F)F,11%,28µM*,-38%,-21,-25%,-10%
CC(NC(=O)c1ccco1)C(=O)O (configuration not stated),20%,5%[2.33 µM],0%,-2,u,-22%
Fc1ccccc1CCNc1c2c(nc3ncnn13)CCCC2,47%,50µM*,-4%,1,2%,-7%
CCOc1ccc(OCC)c(NC(=O)Cn2cccc2)c1,14%,-8%[59 µM],-36%,-1,1%,-12%
CCCCn1c(N)c(N(CC(C)C)C(=O)CSc2nn(-c3ccc(F)cc3)c(=S)s2)c(=O)[nH]c1=O,33%,x,x,5,2%,-16%
COc1ccc(/C=N/NC(=O)c2nn(-c3ccc(Cl)cc3)c(=O)c3c(N)scc23)cc1,-15%,u,-32%,x,-18%,-26%
OC(CNCC#Cc1ccccc1)c1ccccc1 (configuration not stated),36%,u,-26%,2,0%,-14%
NC(=O)N/N=C\c1cc(Br)ccc1O,22%,4%[59 µM],5%,15,-8%,-15%
COc1ccc(CNCCc2ccc(Cl)cc2)cc1OCc1ccccc1,u,10µM*,56µM*,11,8%,40µM*
CC(=O)c1ccc2c3c(ccc(O)c13)CC2,u,45µM*,35µM*,x,-6%,45µM*
COc1cc(C2C(C(C)=O)=C(O)C(=O)N2CCc2c[nH]c3ccccc23)ccc1O (configuration not stated),-8%,50µM*,u,-1,-8%,100µM*
COc1ccc(C2=Nc3ccccc3N(C(=O)c3ccc(C)cc3)C2C(=O)Nc2c(C)cccc2C)cc1 (configuration not stated),x,x,x,-7,1%,x
CCOC(=O)c1sc(-c2ccc(Br)cc2)cc1N,81%,2%[12.7 µM],26%[57.1 µM],x,0%,25%
